# Experimental data published in PubChem BioAssay (EPA / NIEHS).
# Results filed as inconclusive are left out. Active and inactive are the calls of the source. The calls were made as follows, unless noted: active = hit-call score of the fitted dose curve at least 0.9, where 1 is the maximum; inconclusive = response in the unintended direction; inactive = score below 0.9.
# Key:
# [1] = target: Retinoic acid receptor alpha (Homo sapiens) (UniProt P10276); experiment: ATG_DR5_RAR_CIS: Attagene CIS-FACTORIAL HepG2 Assay for human Retinoic Acid Receptor Alpha (RARE), DR5 submotif (AID 2282934; active = hit-call score of the fitted dose curve at least 0.9, where 1 is the maximum; inactive = score below 0.9); conditions: HepG2 Attagene cis-factorial RARE DR5 reporter, mRNA; actives raise or lower the signal
# Sequence of Retinoic acid receptor alpha (Homo sapiens) (P10276 whole entry, looked up): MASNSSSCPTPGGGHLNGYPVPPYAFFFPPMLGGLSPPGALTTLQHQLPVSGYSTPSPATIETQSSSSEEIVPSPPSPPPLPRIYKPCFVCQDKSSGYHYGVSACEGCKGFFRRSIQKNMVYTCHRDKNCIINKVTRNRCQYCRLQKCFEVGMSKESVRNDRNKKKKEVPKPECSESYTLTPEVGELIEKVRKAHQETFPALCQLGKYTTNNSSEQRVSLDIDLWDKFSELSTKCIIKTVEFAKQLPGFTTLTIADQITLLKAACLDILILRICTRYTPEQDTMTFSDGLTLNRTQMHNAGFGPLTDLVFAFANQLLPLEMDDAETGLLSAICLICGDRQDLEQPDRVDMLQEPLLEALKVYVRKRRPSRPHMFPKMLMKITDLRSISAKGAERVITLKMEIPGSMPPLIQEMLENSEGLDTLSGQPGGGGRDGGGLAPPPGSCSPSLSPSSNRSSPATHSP
# Summary of the method: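 HepG2, transient cis-reporter transfection, 24 h exposure. mRNA readout: RT-PCR, FAM label, HpaI cut, capillary electrophoresis. DMSO baseline, gain/loss fitting.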
# [2] = target: Bile acid receptor (Homo sapiens) (UniProt Q96RI1); experiment: ATG_IR1_CIS: Attagene CIS-FACTORIAL HepG2 Assay for human Nuclear Receptor Subfamily 1 Group H Member 4 (NR1H4), IR1 submotif (AID 2282946; active = hit-call score of the fitted dose curve at least 0.9, where 1 is the maximum; inactive = score below 0.9); conditions: IR1 reporter transcription, actives raise or lower the signal
# Sequence of Bile acid receptor (Homo sapiens) (Q96RI1 whole entry, looked up, the tested form may be a part): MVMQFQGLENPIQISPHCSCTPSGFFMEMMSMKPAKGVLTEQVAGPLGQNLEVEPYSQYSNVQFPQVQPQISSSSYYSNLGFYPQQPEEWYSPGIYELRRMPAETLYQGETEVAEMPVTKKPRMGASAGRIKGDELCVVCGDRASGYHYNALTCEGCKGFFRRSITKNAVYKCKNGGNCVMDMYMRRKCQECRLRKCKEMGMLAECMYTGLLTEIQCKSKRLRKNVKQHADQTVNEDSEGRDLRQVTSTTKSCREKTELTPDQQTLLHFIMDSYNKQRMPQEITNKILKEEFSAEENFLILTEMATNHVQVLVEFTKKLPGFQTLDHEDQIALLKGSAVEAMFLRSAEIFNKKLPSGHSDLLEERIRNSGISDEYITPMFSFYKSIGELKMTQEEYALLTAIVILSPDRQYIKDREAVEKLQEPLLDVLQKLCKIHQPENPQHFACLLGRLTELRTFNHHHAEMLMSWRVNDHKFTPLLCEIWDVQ
# Summary of the method: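 Cells (human HepG2) carry transiently transfected cis-promoter reporter transcription units. Compounds are incubated 24 h, total RNA is reverse-transcribed and amplified, and labelled fragments are resolved by capillary electrophoresis. Curves use DMSO as baseline.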
# [3] = target: Nuclear receptor subfamily 1 group I member 3 (Homo sapiens) (UniProt Q14994); experiment: ATG_CAR_TRANS: Attagene TRANS-FACTORIAL HepG2 Assay for human Constitutive Androstane Receptor (CAR) (AID 2282969); conditions: HepG2 Attagene TRANS-FACTORIAL CAR reporter;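 also: activators raise reporter mRNA above DMSO so AC50 marks induction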
# Sequence of Nuclear receptor subfamily 1 group I member 3 (Homo sapiens) (Q14994 whole entry, looked up, the tested form may be a part): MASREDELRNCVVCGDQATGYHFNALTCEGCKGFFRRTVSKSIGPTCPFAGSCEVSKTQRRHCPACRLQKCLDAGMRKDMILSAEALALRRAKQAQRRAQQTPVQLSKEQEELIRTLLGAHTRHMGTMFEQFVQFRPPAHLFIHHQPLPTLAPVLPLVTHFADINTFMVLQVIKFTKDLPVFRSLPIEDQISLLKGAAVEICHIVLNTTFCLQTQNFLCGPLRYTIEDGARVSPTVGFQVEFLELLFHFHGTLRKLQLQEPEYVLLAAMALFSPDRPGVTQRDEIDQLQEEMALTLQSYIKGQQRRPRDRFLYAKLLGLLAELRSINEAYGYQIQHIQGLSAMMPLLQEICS
# Summary of the method: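 Readout is reporter mRNA induction, quantified by fluorescent primer extension and capillary electrophoresis after RT-PCR. Cells were HepG2 transiently carrying chimeric NR-Gal4 constructs with GAL4-UAS reporters, treated for 24 h; activity scored upward from DMSO.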
# [4] = ATG_GAL4_TRANS: Attagene TRANS-FACTORIAL HepG2 Assay for GAL4 (Internal Marker) (AID 2282976); conditions: HepG2 Attagene TRANS GAL4 internal marker reporter
# Summary of the method: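 Liver HepG2 line bearing multiplexed GAL4-UAS reporter constructs; 24 h chemical treatment. Transcripts were quantified as fluorescent fragments on capillary electrophoresis after RT-PCR and HpaI cut, with activity fitted upward from DMSO.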
# [5] = target: Oxysterols receptor LXR-alpha (Homo sapiens) (UniProt Q13133); experiment: ATG_LXRa_TRANS: Attagene TRANS-FACTORIAL HepG2 Assay for human Liver X Receptor alpha (LXRa) (AID 2282980); conditions: HepG2 Attagene TRANS reporter, LXRa transactivation
# Sequence of Oxysterols receptor LXR-alpha (Homo sapiens) (Q13133 whole entry, looked up, the tested form may be a part): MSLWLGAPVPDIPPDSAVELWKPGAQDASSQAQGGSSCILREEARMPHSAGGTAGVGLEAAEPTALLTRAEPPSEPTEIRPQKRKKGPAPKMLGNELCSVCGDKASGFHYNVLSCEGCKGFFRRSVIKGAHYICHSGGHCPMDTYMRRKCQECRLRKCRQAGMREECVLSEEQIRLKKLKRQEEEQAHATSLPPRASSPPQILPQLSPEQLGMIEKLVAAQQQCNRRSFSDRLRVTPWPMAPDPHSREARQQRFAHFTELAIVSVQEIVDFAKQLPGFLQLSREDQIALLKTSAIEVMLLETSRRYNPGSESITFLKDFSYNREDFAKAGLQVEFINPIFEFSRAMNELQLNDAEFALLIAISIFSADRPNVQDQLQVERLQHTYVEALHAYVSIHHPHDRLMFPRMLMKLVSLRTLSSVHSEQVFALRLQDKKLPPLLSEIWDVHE
# Summary of the method: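 In this multiplexed TRANS system, compounds act on HepG2 cells carrying GAL4-UAS reporter units and a receptor-GAL4 fusion for 24 h. Induced reporter RNA is amplified, fluorescently labelled and sized by capillary electrophoresis, with DMSO as baseline.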
# [6] = target: Oxysterols receptor LXR-beta (Homo sapiens) (UniProt P55055); experiment: ATG_LXRb_TRANS: Attagene TRANS-FACTORIAL HepG2 Assay for human Liver X Receptor beta (LXRb) (AID 2282981); conditions: HepG2 Attagene TRANS GAL4-LXRb reporter, mRNA
# Summary of the method: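 Transient transfection HepG2 (multiplexed RTUs, GAL4-UAS); NR-Gal4 chimera; 24 h exposure; RNA → RT-PCR → 6-FAM primer extension → HpaI → CE; increase vs DMSO.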
# [7] = target: Nuclear receptor subfamily 4 group A member 2 (Homo sapiens) (UniProt P43354); experiment: ATG_NURR1_TRANS: Attagene TRANS-FACTORIAL HepG2 Assay for human Nuclear Receptor Related Protein 1 (NURR1) (AID 2282985); conditions: HepG2 Attagene TRANS reporter, mRNA readout
# Summary of the method: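 Transient transfection of HepG2, human liver cells, with multiple GAL4-UAS reporter transcription units. Cells dosed 24 h, RNA isolated, reverse-transcribed, PCR-amplified, FAM-labelled, HpaI-digested, sized by capillary electrophoresis. DMSO served as negative control.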
# [8] = target: human RAR-related Orphan Receptor gamma (RORg), RORC (gene 6097) (UniProt P51449); experiment: ATG_RORg_TRANS: Attagene TRANS-FACTORIAL HepG2 Assay for human RAR-related Orphan Receptor gamma (RORg) (AID 2283011)
# Sequence of human RAR-related Orphan Receptor gamma (RORg), RORC (gene 6097) (P51449 whole entry, looked up, the tested form may be a part): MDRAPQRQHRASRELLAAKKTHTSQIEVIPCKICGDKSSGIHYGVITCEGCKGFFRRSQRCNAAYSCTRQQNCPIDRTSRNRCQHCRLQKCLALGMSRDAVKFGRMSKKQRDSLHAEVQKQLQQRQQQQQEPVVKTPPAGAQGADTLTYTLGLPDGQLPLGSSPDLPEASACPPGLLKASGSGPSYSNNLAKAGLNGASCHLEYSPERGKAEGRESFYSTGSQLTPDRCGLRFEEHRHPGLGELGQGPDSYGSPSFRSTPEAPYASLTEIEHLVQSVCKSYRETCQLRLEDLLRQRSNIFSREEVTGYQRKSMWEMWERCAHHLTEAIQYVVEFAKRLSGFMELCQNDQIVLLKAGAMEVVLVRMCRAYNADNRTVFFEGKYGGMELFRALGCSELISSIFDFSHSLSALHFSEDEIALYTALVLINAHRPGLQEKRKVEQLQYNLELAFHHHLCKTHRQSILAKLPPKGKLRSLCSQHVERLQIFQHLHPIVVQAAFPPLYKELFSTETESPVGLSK
# Summary of the method: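 Chimeric RORg-Gal4 transactivation in transfected HepG2; 24 h exposure; RT-PCR/capillary electrophoresis readout of reporter mRNA, DMSO baseline.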
# [9] = TOX21_p53_BLA_p4_viability: Viability Assessment in the Tox21 HCT-116 p53 Agonism Beta-lactamase Assay, Phase 4 (AID 2283597);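 also: hits lower the luminescence signal meaning cytotoxicity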
# Summary of the method: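 Luminescent ATP readout (CellTiter-Glo, 30 min, room temperature) in the same wells as the p53 bla ratio. HCT116 cells were treated for 16 h at 37C with DMSO-dissolved compounds.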
# [10] = TOX21_p53_BLA_p5_viability: Viability Assessment in the Tox21 HCT-116 p53 Agonism Beta-lactamase Assay, Phase 5 (AID 2283600)
# Summary of the method: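 Seeded cells (4000/well) settle 5 h before compound addition. Plates then incubate 16 h at 37C, receive FRET substrate for 2 h, and finally CellTiter-Glo, with luminescence measured after a 30 min room-temperature incubation.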
# [11] = target: human Peroxisome Proliferator-activated Receptor alpha (PPARa), PPARA (gene 5465) (UniProt Q07869); experiment: ATG_PPARa_TRANS: Attagene TRANS-FACTORIAL HepG2 Assay for human Peroxisome Proliferator-activated Receptor alpha (PPARa) (AID 2283001)
# Sequence of human Peroxisome Proliferator-activated Receptor alpha (PPARa), PPARA (gene 5465) (Q07869 whole entry, looked up, the tested form may be a part): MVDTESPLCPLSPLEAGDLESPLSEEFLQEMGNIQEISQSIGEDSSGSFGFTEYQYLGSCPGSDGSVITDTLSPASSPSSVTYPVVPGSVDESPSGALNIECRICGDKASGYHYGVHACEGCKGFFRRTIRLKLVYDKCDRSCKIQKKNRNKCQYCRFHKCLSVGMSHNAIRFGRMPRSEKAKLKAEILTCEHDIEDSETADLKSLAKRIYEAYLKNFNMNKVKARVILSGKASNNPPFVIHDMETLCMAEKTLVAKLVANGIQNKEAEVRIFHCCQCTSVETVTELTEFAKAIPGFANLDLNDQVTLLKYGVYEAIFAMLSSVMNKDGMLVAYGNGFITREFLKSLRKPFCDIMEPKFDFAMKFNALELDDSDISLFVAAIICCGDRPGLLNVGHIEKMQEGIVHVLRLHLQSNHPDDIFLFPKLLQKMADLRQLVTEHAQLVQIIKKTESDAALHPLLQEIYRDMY
# Summary of the method: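 Read-out is fluorescence of reporter cDNA fragments resolved by capillary electrophoresis after RT-PCR. Human HepG2 liver cells carried transfected PPARa-Gal4 chimera and GAL4-UAS reporter units, treated 24 h; activity scored as increase over DMSO.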
# [12] = target: human RAR-related Orphan Receptor beta (RORb), RORB (gene 6096) (UniProt Q92753); experiment: ATG_RORb_TRANS: Attagene TRANS-FACTORIAL HepG2 Assay for human RAR-related Orphan Receptor beta (RORb) (AID 2283010)
# Sequence of human RAR-related Orphan Receptor beta (RORb), RORB (gene 6096) (Q92753 whole entry, looked up, the tested form may be a part): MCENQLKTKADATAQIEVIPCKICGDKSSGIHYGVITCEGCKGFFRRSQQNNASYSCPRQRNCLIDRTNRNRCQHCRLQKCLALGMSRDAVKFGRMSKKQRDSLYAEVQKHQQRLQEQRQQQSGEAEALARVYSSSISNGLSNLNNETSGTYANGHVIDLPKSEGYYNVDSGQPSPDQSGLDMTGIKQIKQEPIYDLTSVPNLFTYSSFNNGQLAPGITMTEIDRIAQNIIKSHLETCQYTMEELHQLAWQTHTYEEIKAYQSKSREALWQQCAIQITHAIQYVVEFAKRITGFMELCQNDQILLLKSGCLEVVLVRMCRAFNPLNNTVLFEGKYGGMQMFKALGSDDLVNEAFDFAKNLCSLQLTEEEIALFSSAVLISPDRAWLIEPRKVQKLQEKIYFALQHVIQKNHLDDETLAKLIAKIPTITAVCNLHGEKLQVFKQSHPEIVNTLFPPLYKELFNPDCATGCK
# Summary of the method: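 HepG2 cells transiently transfected with GAL4-UAS reporter units expressing chimeric NR-Gal4 protein; reporter mRNA measured 24 h after dosing by RT-PCR, 6-FAM labelling and capillary electrophoresis. Gain-of-signal fitted relative to DMSO baseline.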
# [13] = target: human Thyroid Receptor alpha (THRa1), THRA (gene 7067) (UniProt P10827); experiment: ATG_THRa1_TRANS: Attagene TRANS-FACTORIAL HepG2 Assay for human Thyroid Receptor alpha (THRa1) (AID 2283014)
# Sequence of human Thyroid Receptor alpha (THRa1), THRA (gene 7067) (P10827 whole entry, looked up, the tested form may be a part): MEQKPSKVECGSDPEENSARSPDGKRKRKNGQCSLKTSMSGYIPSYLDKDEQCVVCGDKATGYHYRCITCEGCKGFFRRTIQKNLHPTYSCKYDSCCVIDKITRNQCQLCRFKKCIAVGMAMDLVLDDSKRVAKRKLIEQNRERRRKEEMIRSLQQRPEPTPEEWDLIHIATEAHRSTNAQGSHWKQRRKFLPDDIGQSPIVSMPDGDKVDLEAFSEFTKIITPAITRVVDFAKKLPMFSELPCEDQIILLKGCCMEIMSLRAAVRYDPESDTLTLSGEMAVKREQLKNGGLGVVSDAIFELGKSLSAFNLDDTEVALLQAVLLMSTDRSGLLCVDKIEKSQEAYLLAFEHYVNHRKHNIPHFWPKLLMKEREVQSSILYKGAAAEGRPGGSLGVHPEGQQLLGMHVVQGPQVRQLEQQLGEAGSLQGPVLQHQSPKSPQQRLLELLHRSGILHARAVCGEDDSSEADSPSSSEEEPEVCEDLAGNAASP
# Summary of the method: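 Measured here is mRNA from a GAL4-UAS reporter in transfected HepG2 cells carrying a Gal4-fused receptor, 24 h post-dose. DMSO served as negative control and baseline.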
# [14] = TOX21_p53_BLA_p3_viability: Viability Assessment in the Tox21 HCT-116 p53 Agonism Beta-lactamase Assay, Phase 3 (AID 2283593);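 also: cells exposed to compound for 16 h before reading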
# Summary of the method: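 Cellular ATP was quantified by CellTiter-Glo luminescence, read after 30 min at room temperature. Beforehand, HCT116 cells (4000/well) received compound 5 h post-seeding, 217-fold diluted from DMSO, then incubated 16 h at 37C.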
# [15] = ACEA_ER_AUC_viability: ACEA Biosciences xCELLigence Real-Time Cell Analysis on Estrogen Receptor Agonism for Viability (AID 2283782);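 also: continuous compound exposure with impedance area under curve over 80 h; hit means loss of impedance signal meaning reduced cell growth or viability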
# Summary of the method: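 T-47D; phenol red-free RPMI1640 + 10% CS-FBS; 8 conc., 1:4 serial, max 100 uM final, ≤0.5% DMSO; n = 2; continuous exposure; impedance monitored to 80 h post-dose; AUC vs DMSO.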
# [16] = CCTE_Harrill_HTTr_Viability_MCF7: CCTE's 6-hour Cell Viability Assessment for the High-Throughput Transcriptomics (HTTr) Platform, in MCF-7 cells cultured in DMEM + 10% fetal bovine serum, Harrill Lab (AID 2284010; active = hit-call score of the fitted dose curve at least 0.9, where 1 is the maximum; inactive = score below 0.9)
# Summary of the method: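 MCF-7 cells in DMEM + 10% FBS, 384-well, exposed 6 h to an eight-point dilution series. Membrane integrity scored by high-content imaging of propidium iodide exclusion; bidirectional fit versus DMSO.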
# [17] = CCTE_Harrill_HTTr_Apoptosis_MCF7: CCTE's 6-hour Apoptosis Assessment for the High-Throughput Transcriptomics (HTTr) Platform, in MCF-7 cells cultured in DMEM + 10% fetal bovine serum, Harrill Lab (AID 2284011; active = hit-call score of the fitted dose curve at least 0.9, where 1 is the maximum; inactive = score below 0.9)
# Summary of the method: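 Apoptosis in MCF-7 cells grown in DMEM with 10% fetal bovine serum was scored after a six hour exposure by high content imaging of caspase-3/7 activation (CellEvent Caspase 3/7 Green), with DMSO serving as negative control and baseline.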
# [18] = target: Glucocorticoid receptor (Homo sapiens) (UniProt P04150); experiment: ATG_GR_TRANS: Attagene TRANS-FACTORIAL HepG2 Assay for human Glucocorticoid Receptor (GR) (AID 2282978); conditions: HepG2 Attagene TRANS GR reporter, mRNA transcription;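 also: activators score as hits since higher reporter transcript over DMSO is fitted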
# Sequence of Glucocorticoid receptor (Homo sapiens) (P04150 whole entry, looked up, the tested form may be a part): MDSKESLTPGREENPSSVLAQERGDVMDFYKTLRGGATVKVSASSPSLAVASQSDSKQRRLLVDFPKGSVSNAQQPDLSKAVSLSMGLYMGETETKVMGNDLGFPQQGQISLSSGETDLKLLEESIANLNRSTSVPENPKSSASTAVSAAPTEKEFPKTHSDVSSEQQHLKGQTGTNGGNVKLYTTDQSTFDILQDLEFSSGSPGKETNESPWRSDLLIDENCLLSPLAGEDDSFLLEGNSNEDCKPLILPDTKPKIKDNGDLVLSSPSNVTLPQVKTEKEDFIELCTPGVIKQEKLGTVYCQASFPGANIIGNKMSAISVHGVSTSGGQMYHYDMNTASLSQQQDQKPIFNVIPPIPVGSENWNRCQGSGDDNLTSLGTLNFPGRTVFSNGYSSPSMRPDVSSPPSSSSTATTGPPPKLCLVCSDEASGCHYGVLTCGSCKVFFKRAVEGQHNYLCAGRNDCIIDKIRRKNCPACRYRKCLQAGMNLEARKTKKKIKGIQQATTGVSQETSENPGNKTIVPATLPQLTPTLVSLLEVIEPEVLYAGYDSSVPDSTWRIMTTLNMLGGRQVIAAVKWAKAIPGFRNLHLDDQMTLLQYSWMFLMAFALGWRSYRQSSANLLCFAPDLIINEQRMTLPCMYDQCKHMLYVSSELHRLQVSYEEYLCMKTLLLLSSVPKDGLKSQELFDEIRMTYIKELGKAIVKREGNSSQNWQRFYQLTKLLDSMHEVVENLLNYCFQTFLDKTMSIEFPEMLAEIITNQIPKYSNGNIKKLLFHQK
# Summary of the method: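 Fluorescent capillary-electrophoresis quantitation of reporter mRNA is the readout, taken 24 h after dosing human HepG2 cells carrying transiently transfected GAL4-UAS reporter units activated by chimeric NR-GAL4 fusions; activity scored as induction over DMSO.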
# [19] = target: Peroxisome proliferator-activated receptor gamma (Homo sapiens) (UniProt P37231); experiment: ATG_PPARg_TRANS: Attagene TRANS-FACTORIAL HepG2 Assay for human Peroxisome Proliferator-activated Receptor-gamma (PPARg) (AID 2283007)
# Sequence of Peroxisome proliferator-activated receptor gamma (Homo sapiens) (P37231 whole entry, looked up, the tested form may be a part): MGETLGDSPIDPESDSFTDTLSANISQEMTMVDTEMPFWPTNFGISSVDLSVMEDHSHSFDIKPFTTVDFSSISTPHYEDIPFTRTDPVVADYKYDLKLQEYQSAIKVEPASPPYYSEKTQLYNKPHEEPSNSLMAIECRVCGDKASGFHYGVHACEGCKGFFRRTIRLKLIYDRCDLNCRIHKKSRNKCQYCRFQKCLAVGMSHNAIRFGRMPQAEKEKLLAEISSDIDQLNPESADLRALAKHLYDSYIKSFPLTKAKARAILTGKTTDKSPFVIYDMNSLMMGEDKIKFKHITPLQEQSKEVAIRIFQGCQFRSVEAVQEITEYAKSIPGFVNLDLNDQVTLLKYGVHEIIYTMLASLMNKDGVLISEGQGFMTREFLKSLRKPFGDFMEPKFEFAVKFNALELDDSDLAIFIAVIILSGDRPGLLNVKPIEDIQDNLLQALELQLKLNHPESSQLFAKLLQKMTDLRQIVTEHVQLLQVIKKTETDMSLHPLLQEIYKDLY
# Summary of the method: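 Transient transfection of HepG2 with GAL4-UAS-driven reporter units; chemical dosing 24 h; total RNA → oligo(dT) RT → PCR with reporter primers → 6-FAM primer extension → HpaI digest 2 h 37 C → capillary electrophoresis. Positive direction vs DMSO.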
# [20] = ATG_PPRE_CIS: Attagene CIS-FACTORIAL HepG2 Assay for human Peroxisome Proliferator-activated Response Element (PPRE) (AID 2282958; active = hit-call score of the fitted dose curve at least 0.9, where 1 is the maximum; inactive = score below 0.9); conditions: HepG2 PPRE cis-element reporter, Attagene transcription factor profiling; actives raise or lower the signal
# Summary of the method: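 HepG2, transient MRTU transfection (cis promoter elements, endogenous TFs). 24 h dosing. RNA → oligo(dT) RT → PCR → 6-FAM primer extension → HpaI digest → CE. Bidirectional fit vs DMSO.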
structure (smiles),measurement,setting,value
NC(=O)c1ccc(N)cc1,outcome,[1],inactive
same,outcome,[2],inactive
same,outcome,[3],inactive
same,outcome,[4],inactive
same,outcome,[5],inactive
same,outcome,[6],inactive
same,outcome,[7],inactive
same,outcome,[8],inactive
same,outcome,[9],inactive
same,outcome,[10],inactive
Cc1cc2nc3c(=O)[nH]c(=O)nc-3n(C[C@H](O)[C@H](O)[C@H](O)CO)c2cc1C,outcome,[1],inactive
same,outcome,[2],inactive
same,outcome,[4],inactive
same,outcome,[5],inactive
same,outcome,[6],inactive
same,outcome,[11],inactive
same,outcome,[12],inactive
same,outcome,[8],inactive
same,outcome,[13],inactive
same,outcome,[14],inactive
same,outcome,[9],inactive
same,outcome,[10],inactive
same,AC50,[15],47 µM (active)
same,outcome,[16],inactive
same,outcome,[17],inactive
[O-][n+]1ccc(Cl)cc1,outcome,[1],inactive
same,outcome,[2],inactive
same,outcome,[4],inactive
same,outcome,[18],inactive
same,outcome,[6],inactive
same,outcome,[11],inactive
same,outcome,[12],inactive
same,outcome,[8],inactive
CCOC(=O)CC(=O)OCC,outcome,[1],inactive
same,outcome,[2],inactive
same,outcome,[4],inactive
same,outcome,[18],inactive
same,outcome,[11],inactive
same,outcome,[12],inactive
same,outcome,[8],inactive
same,outcome,[14],inactive
same,outcome,[16],inactive
same,outcome,[17],inactive
CCCCOC(=O)COc1ccc(Cl)cc1Cl,outcome,[1],inactive
same,AC50,[2],24.4 µM (active)
same,outcome,[3],inactive
same,outcome,[19],inactive
same,outcome,[12],inactive
same,outcome,[9],inactive
same,outcome,[10],inactive
same,outcome,[15],inactive
COC(=O)c1ccccc1,outcome,[20],inactive
same,outcome,[4],inactive
same,outcome,[5],inactive
same,outcome,[6],inactive
same,outcome,[12],inactive
same,outcome,[8],inactive
same,outcome,[13],inactive
same,outcome,[14],inactive
same,outcome,[9],inactive
same,outcome,[10],inactive
C[C@H]1C[C@H]2[C@@H]3CCC4=CC(=O)C=C[C@]4(C)[C@@]3(F)[C@@H](O)C[C@]2(C)[C@@]1(O)C(=O)CO,outcome,[7],inactive
same,outcome,[11],inactive
same,outcome,[13],inactive
same,outcome,[14],inactive
same,outcome,[9],inactive
same,outcome,[10],inactive
same,outcome,[16],inactive
same,outcome,[17],inactive
CCCC[N+]1(C)CCCC1,outcome,[5],inactive
same,outcome,[6],inactive
same,outcome,[11],inactive
same,outcome,[19],inactive
same,outcome,[12],inactive
Nc1nnc(-c2ccc([N+](=O)[O-])o2)o1,outcome,[1],inactive
same,outcome,[20],inactive
same,outcome,[6],inactive
same,outcome,[11],inactive
same,outcome,[19],inactive
same,outcome,[14],inactive
same,outcome,[9],inactive
same,outcome,[10],inactive
CCOC(=O)c1ccccc1,outcome,[20],inactive
same,AC50,[18],27.9 µM (active)
same,outcome,[5],inactive
same,outcome,[6],inactive
same,outcome,[11],inactive
same,outcome,[19],inactive
same,outcome,[12],inactive
same,outcome,[8],inactive
same,outcome,[14],inactive
same,outcome,[9],inactive
same,AC50,[15],50 µM (active)
CCCCC(CC)COC(=O)CS (stereo unspecified),outcome,[1],inactive
same,outcome,[4],inactive
same,outcome,[18],inactive
same,outcome,[11],inactive
same,outcome,[14],inactive
same,outcome,[9],inactive
same,outcome,[15],inactive
CCCC(=O)OC/C=C(\C)CCC=C(C)C,outcome,[1],inactive
same,outcome,[2],inactive
same,outcome,[20],inactive
same,outcome,[3],inactive
same,outcome,[4],inactive
same,outcome,[18],inactive
same,outcome,[11],inactive
same,outcome,[19],inactive
same,outcome,[8],inactive
same,outcome,[13],inactive
same,AC50,[15],68.8 µM (active)
O=S(=O)(O)c1cccc2ccccc12,outcome,[20],inactive
same,outcome,[11],inactive
same,outcome,[19],inactive
same,outcome,[8],inactive
same,outcome,[15],inactive
